From PubChem BioAssay
ELG1 DNA repair = ELG1-dependent DNA repair inhibition; Potency, µM (highest dose often 46.1 µM), actives largely listed as inhibitors; AID 504467; actives 2.3% (n = 330,000); HEK293T ELG1-luciferase reporter, luminescence, 16 h; DNA damage induced by 5-fluorouridine; also: nearly all actives have a fitted effect of over 55% in size
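DMSO vehicle served as the neutral condition. Each well held 2,000 cells given 5-fluorouridine plus compound; after 16 hr at 37 °C/5% CO2, ONE-Glo was added and luciferase measured 30 min later.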
NPC1 promoter act = activates the NPC1 promoter. Huh7 NPC1 promoter luciferase reporter, 24 h. Potency, µM (highest dose often 9.22 µM), actives largely listed as activators. actives 2.4% (n = 320,000). AID 485313; also: nearly all actives have a fitted effect of over 60% in size
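Luminescence from an NPC1 promoter-driven luciferase reporter in stably transfected Huh7 cells was measured after 24 h compound treatment at 37 °C, followed by 10 min ambient incubation with luciferase detection reagent.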
FLuc modulator = firefly luciferase modulation, counter-screen for miR-21 project | Potency, µM (doses to about 57.5 µM), most hits filed as inhibitors | P08659 | actives 6.9% (n = 360,000) | AID 588342 | purified FLuc, Km substrates, luminescence inhibition; also: nearly all actives have a fitted effect of over 55% in size
Target sequence (P08659 whole entry, looked up): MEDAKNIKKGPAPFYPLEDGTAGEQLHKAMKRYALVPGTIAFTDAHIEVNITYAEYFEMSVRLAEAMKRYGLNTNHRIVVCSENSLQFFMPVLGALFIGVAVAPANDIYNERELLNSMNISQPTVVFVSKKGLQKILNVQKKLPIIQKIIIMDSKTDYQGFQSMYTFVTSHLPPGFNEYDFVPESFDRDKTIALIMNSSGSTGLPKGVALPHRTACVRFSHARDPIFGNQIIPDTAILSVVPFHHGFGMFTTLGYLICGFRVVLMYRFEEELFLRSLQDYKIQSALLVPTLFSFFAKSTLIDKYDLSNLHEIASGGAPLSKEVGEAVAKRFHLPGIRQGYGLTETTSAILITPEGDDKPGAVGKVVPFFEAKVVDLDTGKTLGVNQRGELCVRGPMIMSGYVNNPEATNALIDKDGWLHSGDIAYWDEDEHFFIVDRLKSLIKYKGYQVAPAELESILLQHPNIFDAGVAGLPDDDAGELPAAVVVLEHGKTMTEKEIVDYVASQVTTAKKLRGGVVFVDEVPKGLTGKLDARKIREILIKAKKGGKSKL
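Purified P. pyralis luciferase, 10 nM final, with Km-level 10 uM D-luciferin and 10 uM ATP in 50 mM Tris acetate pH 7.5, 10 mM Mg acetate, 0.01% Tween-20, 0.05% BSA; 6-point qHTS titration about 60 µM downward; luminescence read.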
Rab9 promoter act = activators of Rab9 promoter | Huh7 Rab9 promoter-luciferase reporter, luminescence, 24 h | Potency, µM (highest dose often 9.22 µM), actives largely listed as activators | actives 2.8% (n = 320,000); also: nearly all actives have a fitted effect of over 60% in size
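Steps: seed 1500 Huh7 Rab9-luc cells per well, rest 2 h at 37 °C; add compound in DMSO; incubate 24 h; add luciferase reagent, 10 min ambient; read luminescence.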
SMN2 splice up = SMN2 splice variant enhancement; actives 2.8% (n = 210,000); HEK293 SMN2-luciferase splicing reporter, luminescence, 30-36 h; Potency, µM (doses to about 46.1 µM), hits mostly activators; also: nearly all actives have a fitted effect of over 55% in size
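qHTS luciferase splicing reporter: luminescence rises when SMN2 exon 7 is included in transfected HEK293 cells. Compound exposure lasted 30-36 h at 37C, with 4.5 mM final sodium butyrate as control, followed by a ONE-Glo read.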
ELG1 genotox = inducers of genotoxicity in HEK293T ELG1-luciferase cells; HEK293T ELG1-luciferase reporter, luminescence, 16 h; Potency, µM (titrated, usually from 46 µM), most hits filed as activators; actives 1.3% (n = 330,000); also: nearly all actives have a fitted effect of over 60% in size
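ELG1-luciferase HEK293T cells, 2,000/well; compound pinned in; 16 hr, 37 °C, 5% CO2; ONE-Glo, 30 min RT; luminescence on CCD imager.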
Hits are given with their value; . = inactive; ? = inconclusive; / = not tested or not shown. Most compounds without a hit are left out; they make up all but 9.2% or so of the library. Calls follow the shape of the dose curve; as a rule, active = well fitted curve in the direction sought with a large enough effect; inconclusive = small, poorly fitted or top-dose-only effect, or another doubt; inactive = no such curve, though single readings can be large; an effect the other way counts as inactive or inconclusive.

SMILES	ELG1 DNA repair	NPC1 promoter act	FLuc modulator	Rab9 promoter act	SMN2 splice up	ELG1 genotox
Nc1c(C(=O)NCCN2CCOCC2)c2nc3ccccc3nc2n1-c1cccc(F)c1	?	.	.	.	.	.
CC(NC(=O)c1ccccc1F)c1nnc(SCC(=O)NC2CCCC2)n1C (stereo unspecified)	.	.	.	.	/	.
COc1ccc(/C=N/NC(=O)c2nn(-c3ccccc3)c(=O)c3c(N)scc23)cc1	?	.	9.5µM	.	.	.
O=c1cc(-c2ccc(O)cc2)oc2ccccc12	?	?	11µM	?	?	?
CC(=O)Nc1ccc(S(=O)(=O)NNc2cccc(C)c2)cc1	.	.	?	.	/	?
Cc1nnc(NCCc2ccccc2)c2ccccc12	?	1.6µM	7.6µM	1.4µM	/	9.2µM
CCn1c(SCC(=O)Nc2ccc(OC)cc2)nc2nc3c(cc2c1=O)COC(C)(C)C3	21µM	.	.	.	/	.
COc1cc(/C=C2\CCc3ccccc3C2=O)cc(OC)c1OC	?	.	?	.	.	.
O=C1CCCc2nc(N3CCCCC3)sc21	?	.	?	.	?	21µM
Cc1ccc(-c2cc(C(=O)Nc3ccncc3)c3ccccc3n2)cc1	?	.	11µM	.	/	.
CCCCOc1ccc(NC(=O)c2cc(F)c(F)cc2Cl)cc1	?	.	.	.	.	.
O=C1c2ccccc2CN1c1ccccc1	?	?	16.9µM	2µM	/	?
COc1ccc(/C=C2\SC(=O)N(CCC(=O)N(C)C3CCS(=O)(=O)C3)C2=O)cc1 (stereo unspecified)	?	.	11µM	.	/	.
CC(C)OC(=O)[C@@H]1CC[C@H](C)[C@@H](CCCC=O)O1	/	/	/	/	.	/
COc1ccccc1CNC(=O)c1ccc(Cn2c(SCc3ccccc3)nc3cccnc32)cc1	/	/	4.78µM	/	/	/
COC(=O)c1sccc1NC(=O)Nc1ccc(Cl)c(Cl)c1	?	.	?	.	13µM	.
O=C(CSc1nc(-c2ccccc2)no1)N1CCN(c2ccccc2F)CC1	/	/	.	/	/	/
COC(=O)c1[nH]c2cc(C)ccc2c1NC(=O)CN1CCCc2ccccc21	?	?	23.9µM	?	.	.
Cc1nc(N2CCOCC2)c2c(C(=O)Nc3cccc(C(F)(F)F)c3)c(C)oc2n1	/	/	.	/	/	/
CCN1/C(=C/c2ccc3cc(C)ccc3[n+]2CC)Sc2cc(C)ccc21	2.1µM	.	.	.	.	.
O=C(O)c1sc2cccc(Cl)c2c1Cl	?	.	5.4µM	.	/	.
COc1ccccc1CCNC(=O)c1ccc(Br)s1	?	.	13µM	.	/	.
CCOC(=O)c1cccc(NC(=O)CSc2nc3cccnc3n2C)c1	18.4µM	.	.	.	.	.
O=C(O)COc1ccc(-c2nnn(Cc3ccccc3F)n2)cc1	.	.	19µM	.	.	.
Cc1ccc(NC(=O)c2ccc3c(c2)NC(=O)c2ccccc2S3)cc1	/	/	.	/	.	/
SMILES	ELG1 DNA repair	NPC1 promoter act	FLuc modulator	Rab9 promoter act	SMN2 splice up	ELG1 genotox
CC(C)(C)c1csc(NC(=O)c2ccc(Br)o2)n1	?	?	26.9µM	?	/	.
CN(C)S(=O)(=O)c1ccc(C(=O)Nc2nnc(SCC(=O)NCC3CCCO3)s2)cc1 (stereo unspecified)	.	.	.	.	/	.
COc1ccc(CN2C(=O)c3ccccc3C(/C=N\OCc3ccc(C)cc3)C2=O)cc1 (stereo unspecified)	.	.	17µM	.	.	.
COc1ccc(CN=C2Nc3ccccc3CS2)cc1	?	1µM	2.7µM	1.6µM	3.5µM	?
COc1cccc([C@@H]2Oc3ccc(OC)cc3[C@H](O)[C@H]2O)c1	/	/	/	/	.	/
CCOc1cccc2sc(NC(=O)c3ccc(Br)s3)nc12	.	.	2.7µM	.	.	.
Cc1ccc(C)c(C(=O)CCC(=O)N2CCN(c3cccc(C(F)(F)F)c3)CC2)c1	.	.	.	.	/	.
N#C/C(C(N)=O)=c1/ccc2c(c1)N1C3=C(CCCC3)CC3CCCCC31N=2 (stereo unspecified)	21µM	.	8.5µM	.	.	.
COc1ccc(NC(=O)c2cncn2-c2ccccc2)cc1	.	.	.	?	/	.
CCOc1ccc(NC(=O)CN(C)C(=O)c2cc(S(=O)(=O)N3CCCCC3)ccc2Cl)cc1OCC	.	.	.	.	/	.
Cc1cccc(CS(=O)(=O)CC2Nc3ccc(C(=O)NCc4ccccc4)cc3NC2=O)c1 (stereo unspecified)	/	/	.	/	/	/
COc1ccc2c(C)nc(Nc3nc(C)c(C)c(=O)[nH]3)nc2c1	?	?	9.5µM	?	.	?
Cc1ccc(Cl)cc1NC(=O)c1cnn2c1NC(c1ccco1)CC2C(F)(F)F (stereo unspecified)	18µM	.	.	.	.	.
CCCc1nn(C)c(C(=O)Nc2cccc(Cl)c2)c1Cl	?	.	21.3µM	?	.	?
Cc1cc(NC(=O)c2ccc3c(c2)OCCO3)no1	?	?	1.2µM	0.45µM	3.5µM	0.65µM
COc1ccc(N(C)C(=O)Nc2ccc3nsnc3c2)cc1	.	.	.	.	.	.
Cc1cccn2c(=O)c3cc(C(=O)NCc4ccco4)c(=N)n(CCc4ccccc4)c3nc12	.	.	.	.	/	.
Clc1ccc(CNc2ccccn2)cc1	?	.	?	.	/	.
O=C(Oc1ccccc1C(=O)Nc1ccccc1)c1ccc(Br)c([N+](=O)[O-])c1	?	.	15.1µM	.	.	.
Cn1cccc1/C=C1\CC(C(C)(C)C)C/C(=C\c2cccn2C)C1=O (stereo unspecified)	?	.	.	.	.	.
CC(=O)NCCN=Cc1sc2ccccc2c1O	?	.	?	.	.	.
CN(C)c1ccc(C(C(=O)NCC2CCCO2)N(Cc2ccccc2)C(=O)c2snc(C(N)=O)c2N)cc1 (stereo unspecified)	12µM	.	.	.	/	.
COc1ccc(Oc2cc(C)c3ccccc3n2)cc1	?	.	?	.	.	.
Cc1cc(NC(=O)c2cc3ccccc3o2)cc(C)c1OCC(=O)N1CCOCC1	?	.	12µM	.	.	.
Cc1ccc(NC(=O)Cn2c(=O)n(-c3ccccc3)c(=O)c3ccc(C(=O)NCc4ccc5c(c4)OCO5)cc32)c(C)c1	/	/	.	/	.	/
O=C(CN1CCN(S(=O)(=O)c2ccccc2F)CC1)Nc1ccccc1C(=O)c1ccccc1	12µM	.	.	.	.	.
Cc1cc2nc(-c3cccc(NC(=O)COc4ccc(C(C)C)cc4)c3)oc2cc1C	/	/	1.5µM	/	.	/
CSc1ccccc1C(=O)N1CCc2ccccc2C1	.	.	.	.	.	.
CCc1ccc(CNc2ccc3c(c2)ncn3C(C)(C)C)cc1	?	3.2µM	6µM	4µM	16µM	?
CN=c1scc(-c2cccs2)n1/N=C/c1ccc(O)c(O)c1O	?	?	1.69µM	0.794µM	12.6µM	?
